# Test results as given in PubChem BioAssay (Tox21).
# Several values for one entry are separate records, joined by “and”; a condition that tells them apart may be missing. Equal values may be shown once. Inconclusive results are not listed. A call without a number means that no potency is given here. Some structures have more than one record in an assay (separate samples or runs), and their calls can disagree. Activity calls are given as the source filed them. Unless noted, calls follow the shape of the dose curve; as a rule, active = well fitted curve in the direction sought with a large enough effect in the repeat runs; inconclusive = weak or mixed curves; inactive = no such curve, though single readings can be large; an effect the other way counts as inactive or inconclusive.
# Assays:
# [1] = qHTS assay to identify small molecule agonists of the farnesoid-X-receptor (FXR) signaling pathway - cell viability counter screen (AID 743218); conditions: FXR-bla HEK293T viability, CellTiter-Glo luminescence, 16 h; series mostly up to 62.6 µM; also: nearly all actives have a fitted effect of over 45% in size; also: potency is read from the fitted curve at half-maximal effect
# In short: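 Cells were seeded, left 5 h at 37 C and 5% CO2, then dosed with compound in DMSO for 16 h. After the beta-lactamase FRET read, CellTiter-Glo was added and luminescence measured 30 min later.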
# [2] = qHTS assay to identify small molecule antagonists of the farnesoid-X-receptor (FXR) signaling pathway - cell viability counter screen (AID 743221; active = well fitted cell-killing curve with a large enough effect in the repeat runs, not every such curve was filed as active; also: nearly all actives have a fitted effect of over 50% in size; also: potency is read from the fitted curve at half-maximal effect); conditions: FXR-bla HEK293T viability, CellTiter-Glo luminescence, 16 h; series mostly up to 62.6 µM
# In short: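 Quantitative HTS of the Tox21 10K library run in parallel with the beta-lactamase reporter read. HEK 293T cells carrying a UAS-driven bla reporter got compound and 50 uM CDCA (final) for 16 h; ATP-based luminescence followed.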
# [3] = qHTS assay to identify small molecule antagonists of the peroxisome proliferator-activated receptor delta (PPARd) signaling pathway - cell viability counter screen (AID 743213); conditions: PPARd-bla HEK293H viability, CellTiter-Glo luminescence, 17 h; series mostly up to 62 µM; also: potency is read from the fitted curve at half-maximal effect; nearly all actives have a fitted effect of over 50% in size
# In short: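 CellTiter-Glo was added to PPARd-bla HEK293H wells following 17 h compound treatment in the presence of 300 nM L165041. Luminescence was recorded after 30 min at room temperature.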
# [4] = molecular target: Bile acid receptor (Homo sapiens) (UniProt Q96RI1); assay: qHTS assay to identify small molecule agonists of the farnesoid-X-receptor (FXR) signaling pathway (AID 743220; active = well fitted activation curve with a large enough effect in the signal ratio in the repeat runs, not every such curve was filed as active; the % refers to the signal ratio); conditions: HEK293T FXR-UAS-bla, beta-lactamase FRET ratio, 16 h; series mostly up to 62.6 µM
# Chain of Bile acid receptor (Homo sapiens) (Q96RI1 whole entry, looked up): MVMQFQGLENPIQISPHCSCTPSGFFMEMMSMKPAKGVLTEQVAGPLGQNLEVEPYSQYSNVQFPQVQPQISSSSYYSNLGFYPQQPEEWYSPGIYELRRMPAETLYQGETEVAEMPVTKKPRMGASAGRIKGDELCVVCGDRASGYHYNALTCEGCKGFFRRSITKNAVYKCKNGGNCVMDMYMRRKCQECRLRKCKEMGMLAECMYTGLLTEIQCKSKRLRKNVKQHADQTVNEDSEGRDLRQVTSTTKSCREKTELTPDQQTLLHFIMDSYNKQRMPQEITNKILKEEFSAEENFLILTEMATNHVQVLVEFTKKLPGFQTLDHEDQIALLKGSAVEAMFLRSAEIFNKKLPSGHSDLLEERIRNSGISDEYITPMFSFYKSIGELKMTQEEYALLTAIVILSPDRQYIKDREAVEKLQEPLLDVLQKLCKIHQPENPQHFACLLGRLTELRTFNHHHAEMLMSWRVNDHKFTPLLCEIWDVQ
# In short: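 FXR-UAS-bla HEK 293T cells carrying a UAS-driven beta-lactamase reporter were plated for 5 h at 37C/5% CO2, then exposed to DMSO-dissolved Tox21 10K compounds for 16 h at 37C. A LiveBLAzer B/G FRET substrate was loaded for 2 h at room temperature before fluorescence reading.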
# [5] = molecular target: Vitamin D3 receptor (Homo sapiens) (UniProt P11473); assay: qHTS assay to identify small molecule agonists of the vitamin D receptor (VDR) signaling pathway (AID 743222; calls by dose curve); conditions: HEK293T VDR-UAS-bla, beta-lactamase FRET ratio, 16 h; series mostly up to 63.5 µM
# Chain of Vitamin D3 receptor (Homo sapiens) (P11473 whole entry, looked up): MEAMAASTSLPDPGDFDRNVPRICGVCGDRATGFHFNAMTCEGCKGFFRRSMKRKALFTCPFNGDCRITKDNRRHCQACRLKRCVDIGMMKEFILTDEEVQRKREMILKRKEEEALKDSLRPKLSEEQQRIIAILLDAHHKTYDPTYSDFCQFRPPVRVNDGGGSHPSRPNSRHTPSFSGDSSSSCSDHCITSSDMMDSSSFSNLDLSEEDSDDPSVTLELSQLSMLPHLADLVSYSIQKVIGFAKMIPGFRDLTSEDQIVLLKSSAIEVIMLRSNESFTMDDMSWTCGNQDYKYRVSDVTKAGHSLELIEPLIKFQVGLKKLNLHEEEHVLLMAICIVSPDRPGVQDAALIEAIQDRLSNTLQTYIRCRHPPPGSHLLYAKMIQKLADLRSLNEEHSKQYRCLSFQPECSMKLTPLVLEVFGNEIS
# In short: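 Cells carrying a VDR-driven beta-lactamase reporter are seeded at 2,000 per well and rested 4 h. Compounds in DMSO are added for 16 h at 37C, and FRET substrate fluorescence is measured after 2 h at room temperature.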
# [6] = molecular target: Peroxisome proliferator-activated receptor delta (Homo sapiens) (UniProt Q03181); assay: qHTS assay to identify small molecule antagonists of the peroxisome proliferator-activated receptor delta (PPARd) signaling pathway (AID 743215; active = well fitted inhibition curve with a large enough effect in the signal ratio in the repeat runs, not every such curve was filed as active; the % refers to the signal ratio;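 also: cells stimulated with agonist L165041 at 300 nM final during compound exposure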); conditions: HEK293H PPARd-UAS-bla, beta-lactamase FRET ratio, antagonist, 17 h; series mostly up to 62 µM
# Chain of Peroxisome proliferator-activated receptor delta (Homo sapiens) (Q03181 whole entry, looked up): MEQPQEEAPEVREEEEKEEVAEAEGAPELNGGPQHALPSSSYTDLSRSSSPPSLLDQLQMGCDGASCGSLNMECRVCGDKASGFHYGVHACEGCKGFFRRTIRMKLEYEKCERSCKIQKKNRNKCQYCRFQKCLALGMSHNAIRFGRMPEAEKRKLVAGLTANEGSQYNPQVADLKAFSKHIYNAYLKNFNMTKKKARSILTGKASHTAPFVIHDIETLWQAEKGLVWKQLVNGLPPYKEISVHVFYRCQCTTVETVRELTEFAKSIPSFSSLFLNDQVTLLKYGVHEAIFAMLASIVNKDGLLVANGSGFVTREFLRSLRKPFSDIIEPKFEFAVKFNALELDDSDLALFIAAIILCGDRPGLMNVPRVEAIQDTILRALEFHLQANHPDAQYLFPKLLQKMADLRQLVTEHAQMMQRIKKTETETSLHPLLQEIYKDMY
# In short: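 Cells: HEK293H with a UAS-driven beta-lactamase reporter responsive to PPARd. Compounds were co-added with L165041 (300 nM, final) and incubated 17 h at 37 C before a 2 h room-temperature FRET substrate step and fluorescence reading.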
# [7] = molecular target: Vitamin D3 receptor (Homo sapiens) (UniProt P11473); assay: qHTS assay to identify small molecule antagonists of the vitamin D receptor (VDR) signaling pathway (AID 743223; active = well fitted inhibition curve with a large enough effect in the signal ratio in the repeat runs, not every such curve was filed as active; the % refers to the signal ratio; also: potency is read from the fitted curve at half-maximal effect); conditions: VDR-UAS-bla HEK293T, beta-lactamase FRET ratio, 16 h; series mostly up to 61 µM
# In short: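 Fluorescence from LiveBLAzer B/G FRET substrate, read after 2 h at room temperature, reflects beta-lactamase reporter activity in VDR-bla cells treated 16 h at 37C with compounds and agonist 1alpha,25-dihydroxyvitamin D3 (3 nM final).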
# [8] = qHTS assay to identify small molecule agonists of the vitamin D receptor (VDR) signaling pathway - cell viability counter screen (AID 743224); conditions: VDR-bla HEK293T viability, CellTiter-Glo luminescence, 16 h; series mostly up to 62.6 µM; also: nearly all actives have a fitted effect of over 50% in size; also: potency is read from the fitted curve at half-maximal effect
# In short: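 Cells: VDR-bla, 2,000/well, settled 4 h. Treatment: compounds in DMSO, 16 h, 37C/5% CO2. Readout: CellTiter-Glo luminescence after 30 min RT.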
structure (smiles),measurement,setting,value
[CH3][Hg][Cl],Potency,[1],13.8 µM (active)
same,Potency,[2],38.8 µM (active)
[Hg+2].[I-].[I-],Potency,[1],3.09 µM (active)
same,Potency,[2],3.89 µM (active)
BrC(Br)C(Br)(Br)Br,Potency,[3],39.1 µM (active)
same,outcome,[4],inactive
same,Potency,[2],inactive
same,Potency,[5],inactive
Clc1ccc(-c2ccc(Cl)c(Cl)c2Cl)c(Cl)c1Cl,Potency,[6],inactive
same,Potency,[1],46.6 µM (active)
same,outcome,[4],inactive
same,Potency,[2],inactive
same,Potency,[5],inactive
same,Potency,[7],inactive
[Cd+2].[Cl-].[Cl-],Potency,[3],7.83 µM (active) and 1.23 µM (active)
same,Potency,[1],11.1 µM (active) and 6.16 µM (active)
same,Potency,[2],12.4 µM (active) and 19.5 µM (active)
same,Potency,[8],1.75 µM (active) and 1.23 µM (active)
CN(C)C(=S)[S-].CN(C)C(=S)[S-].[Cu+2],Potency,[3],3.36 µM (active)
same,Potency,[1],0.946 µM (active)
same,Potency,[2],2.38 µM (active)
same,Potency,[8],1.5 µM (active)
CC1(C)CC/C(=C/c2ccc(Cl)cc2)C1(O)Cn1cncn1 (centres undefined),Potency,[2],inactive
same,Potency,[7],inactive
same,Potency,[8],54.6 µM (active)
CCC[CH2][Sn]([CH2]CCC)([CH2]CCC)[O]C(=O)c1ccccc1,Potency,[1],0.616 µM (active)
same,Potency,[2],2.45 µM (active)
same,Potency,[8],0.692 µM (active)
c1ccc(OCC2CO2)cc1 (centres undefined),Potency,[1],inactive
same,Potency,[2],inactive
same,Potency,[7],inactive
CC(C)(C)c1ccc(CSc2cnn(C(C)(C)C)c(=O)c2Cl)cc1,Potency,[2],inactive
same,Potency,[5],inactive
O=c1oc2ccccc2c(O)c1Cc1c(O)c2ccccc2oc1=O,outcome,[4],inactive
same,Potency,[7],inactive
C=CCC1=C(C)C(OC(=O)C2C(C=C(C)C)C2(C)C)CC1=O (centres undefined),Potency,[1],51.9 µM (active)
same,Potency,[2],46.3 µM (active)
same,Potency,[8],18.4 µM (active)
Oc1c(Br)c(Br)c(Br)c(Br)c1Br,outcome,[4],inactive
CC[C@H](C)[C@H]1O[C@]2(C=C[C@@H]1C)C[C@@H]1C[C@@H](C/C=C(\C)[C@@H](O[C@H]3C[C@H](OC)[C@@H](O[C@H]4C[C@H](OC)[C@@H](O)[C@H](C)O4)[C@H](C)O3)[C@@H](C)/C=C/C=C3\CO[C@@H]4[C@H](O)C(C)=C[C@@H](C(=O)O1)[C@]34O)O2,Potency,[1],12.9 µM (active)
same,Potency,[2],12.9 µM (active)
same,Potency,[8],7.27 µM (active)
CCCSP(=O)(OCC)SCCC,outcome,[4],inactive
same,Potency,[5],inactive
same,Potency,[8],inactive
Nc1ccc(Cc2ccc(N)c(Cl)c2)cc1Cl,Potency,[2],inactive
CC(C)CC(C)Nc1ccc(Nc2ccccc2)cc1 (centres undefined),Potency,[8],38.3 µM (active)
Oc1ccc2ccc3cccc4ccc1c2c34,Potency,[2],inactive
O=c1c(C2CC(c3ccc(-c4ccc(Br)cc4)cc3)Cc3ccccc32)c(O)sc2ccccc12 (centres undefined),Potency,[2],inactive
same,Potency,[7],inactive
COC12CC[C@@]3(C[C@@H]1C(C)(O)C(C)(C)C)[C@H]1Cc4ccc(O)c5c4[C@@]3(CCN1CC1CC1)[C@H]2O5 (some centres undefined),outcome,[4],inactive
Oc1cc(Cl)c(Cl)c(Cl)c1,outcome,[4],inactive
same,Potency,[2],inactive
same,Potency,[5],inactive
same,Potency,[7],inactive
same,Potency,[8],36.9 µM (active)
CC(C)Oc1cccc(NC(=O)c2ccccc2C(F)(F)F)c1,Potency,[2],inactive
same,Potency,[5],inactive
CC[C@H]1C[C@@H]2C[C@H]3c4[nH]c5ccc(OC)cc5c4CCN(C2)[C@@H]13,Potency,[1],inactive
same,Potency,[2],inactive
COC(=O)N(C(=O)N1CO[C@@]2(C(=O)OC)Cc3cc(Cl)ccc3C2=N1)c1ccc(OC(F)(F)F)cc1,Potency,[1],inactive
same,Potency,[2],inactive
same,Potency,[7],inactive
same,Potency,[8],inactive
C[C@]12CC[C@H]3[C@@H](CCC4=CC(=O)CC[C@@]43C)[C@@H]1CC[C@@H]2O,Potency,[2],inactive
same,Potency,[8],inactive
CC(C)C1CCC(Cc2ccc(Cl)cc2)C1(O)Cn1cncn1 (centres undefined),outcome,[4],inactive
CCOP(=O)(NC(C)C)Oc1ccc(SC)c(C)c1 (centres undefined),Potency,[1],inactive
same,Potency,[2],inactive
same,Potency,[5],inactive
same,Potency,[8],inactive
Nc1ccc(Sc2ccc(N)cc2)cc1,outcome,[4],inactive
same,Potency,[5],inactive
same,Potency,[8],inactive
CNC(C)Cc1ccc2c(c1)OCO2 (centres undefined),Potency,[1],inactive
same,Potency,[5],inactive
same,Potency,[7],inactive
c1ccc2c(c1)[nH]c1cnccc12,Potency,[1],inactive
same,Potency,[2],inactive
CCC(C)c1cc([N+](=O)[O-])cc([N+](=O)[O-])c1OC(=O)C=C(C)C (centres undefined),outcome,[4],inactive
same,Potency,[2],inactive
CC(C)CC(C)(c1ccc(O)cc1)c1ccc(O)cc1,outcome,[4],inactive
same,Potency,[2],55.1 µM (active) and inactive
same,Potency,[7],54.9 µM (active)
same,Potency,[8],49 µM (active)
C[C@@H]1CC[C@@]2(OC1)O[C@H]1[C@@H](O)[C@H]3[C@@H]4CC[C@H]5C[C@@H](O[C@@H]6O[C@H](CO)[C@H](O[C@@H]7O[C@H](CO)[C@@H](O)[C@H](O[C@@H]8OC[C@@H](O)[C@H](O)[C@H]8O)[C@H]7O[C@@H]7O[C@H](CO)[C@@H](O)[C@H](O[C@@H]8O[C@H](CO)[C@@H](O)[C@H](O)[C@H]8O)[C@H]7O)[C@H](O)[C@H]6O)[C@H](O)C[C@]5(C)[C@H]4CC[C@]3(C)[C@H]1[C@@H]2C,Potency,[1],26.1 µM (active)
same,Potency,[2],23.2 µM (active)
same,Potency,[5],inactive
same,Potency,[7],32.8 µM (active)
same,Potency,[8],8.24 µM (active)
CC(c1ccc(O)cc1)c1ccc(O)cc1,Potency,[2],inactive
CCCCCCCCCCCCCCCC[N+](C)(C)C,Potency,[1],14.9 µM (active) and 43.6 µM (active)
same,Potency,[2],23.7 µM (active) and 49 µM (active)
O=c1[nH]c2ccccc2n1CCCN1CCC(n2c(=O)[nH]c3cc(Cl)ccc32)CC1,Potency,[2],inactive
same,Potency,[8],inactive
CS(=O)(=O)c1ccc(C(=O)C2C(=O)CCCC2=O)c([N+](=O)[O-])c1,outcome,[4],inactive
same,Potency,[2],inactive
CCCCCCCCCCCCCCCC[n+]1ccccc1,Potency,[2],51.3 µM (active) and 43.6 µM (active) and 29.8 µM (active)
same,Potency,[8],25.7 µM (active) [middle of 4 runs]
O=C(O)COc1nc(Cl)c(Cl)cc1Cl,outcome,[4],inactive
same,Potency,[2],inactive
same,Potency,[5],inactive
CCCCCCCCCCCCCC[P+](CCCCCC)(CCCCCC)CCCCCC (tested in a mixture with another compound),Potency,[1],7.76 µM (active)
same,Potency,[2],6.92 µM (active)
S=C=Nc1cccc2ccccc12,outcome,[4],inactive
same,Potency,[7],inactive
same,Potency,[8],54.4 µM (active)
ClC1=C(Cl)[C@]2(Cl)[C@@H]3[C@@H]4C[C@@H]([C@H]5O[C@@H]45)[C@@H]3[C@@]1(Cl)C2(Cl)Cl,Potency,[1],56.4 µM (active)
same,Potency,[8],30.6 µM (active)
O=S(=O)(c1ccc(Cl)cc1)c1ccc(Cl)cc1,Potency,[2],inactive
same,Potency,[5],inactive
CCOCCOC(C)=O,Potency,[1],inactive
same,Potency,[2],inactive
same,Potency,[5],inactive
